# From PubChem BioAssay
# Calls of active or inactive are those of the source.
# How the values were obtained:
# [1] = optical density shifts of acrAB sulA E. coli – strain DRC41, OD650, 48 h, E. coli filamentation inducer project, primary screen (AID 1152); details: higher = more signal, called active from +8 up or from −8 down;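 note: E. coli MC1000 strain DRC41 lacking acrAB efflux pump and sulA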
# [2] = probe aLefty1 binding on compound microarray – biochemical, small-molecule microarray, 635/667 nm fluorescence, primary screen (AID 1153); details: higher = more signal;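 note: score merges spot fluorescence with signal-to-noise ratio from the scanned slide images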
# [3] = plasmodial surface anion channel blockers, osmotic lysis – cell-based, P. falciparum Indochina, OD700, 1 h, primary screen (AID 1154); details: P. falciparum Indochina infected RBC osmotic lysis, higher = more signal, called active from +8 up or from −8 down
# [4] = plasmodial surface anion channel blockers, osmotic lysis – cell-based, P. falciparum Indochina, OD700, 2 h, primary screen (AID 1155);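 note: lysis reports solute entry through the parasite surface anion channel PSAC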; details: P. falciparum Indochina infected erythrocytes, higher = more signal, called active from +8 up or from −8 down
# [5] = changes in parasitized red cell lysis, either direction – P. falciparum Indochina, OD700, 3 h, PSAC antagonist project, primary screen (AID 1156); details: P. falciparum-infected erythrocytes, osmotic lysis, higher = more signal, called active from +8 up or from −8 down
# [6] = plasmodial surface anion channel blockers, osmotic lysis – cell-based, P. falciparum Indochina, OD700, 18 h, primary screen (AID 1157); details: P. falciparum Indochina infected erythrocytes, osmotic lysis OD700, 18 h; higher = more signal, called active from +8 up or from −8 down
# [7] = S6 kinase pathway phospho-S6 level changes – cell-based, A549, cytoblot, luminescence, serum-stimulated, primary screen (AID 1158); details: 5 h, higher = more signal;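 note: serum-stimulated A549 lung adenocarcinoma cells; signal is phosphorylated S6 detected by cytoblot immunostaining with HRP secondary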
# [8] = molecular target: NADPH oxidase 2 (Homo sapiens) (UniProt P04839); test: compounds shifting NOX2 Amplex Red fluorescence – cell-based, HEK293-NOX2, PMA-stimulated, NOX inhibitor project, primary screen (AID 1159); details: 45 min, higher = more signal, called active from +8 up or from −8 down; note: test concentration not given here
# [9] = molecular target: NADPH oxidase 4 (Homo sapiens) (UniProt Q9NPH5); test: compounds shifting NOX4 Amplex Red fluorescence – cell-based, HEK293-NOX4, tetracycline-induced, NOX inhibitor project, primary screen (AID 1160); details: HEK293-NOX4, Amplex Red H2O2 fluorescence, 45 min; higher = more signal, called active from +8 up or from −8 down
# [10] = molecular target: NADPH oxidase 5 (Homo sapiens) (UniProt Q96PH1); test: compounds shifting NOX5 Amplex Red fluorescence – cell-based, HEK293-NOX5, NOX inhibitor project, primary screen (AID 1161); details: HEK293-NOX5, ionomycin, 45 min, higher = more signal
# Chain of NADPH oxidase 5 (Homo sapiens) (Q96PH1 whole entry, looked up): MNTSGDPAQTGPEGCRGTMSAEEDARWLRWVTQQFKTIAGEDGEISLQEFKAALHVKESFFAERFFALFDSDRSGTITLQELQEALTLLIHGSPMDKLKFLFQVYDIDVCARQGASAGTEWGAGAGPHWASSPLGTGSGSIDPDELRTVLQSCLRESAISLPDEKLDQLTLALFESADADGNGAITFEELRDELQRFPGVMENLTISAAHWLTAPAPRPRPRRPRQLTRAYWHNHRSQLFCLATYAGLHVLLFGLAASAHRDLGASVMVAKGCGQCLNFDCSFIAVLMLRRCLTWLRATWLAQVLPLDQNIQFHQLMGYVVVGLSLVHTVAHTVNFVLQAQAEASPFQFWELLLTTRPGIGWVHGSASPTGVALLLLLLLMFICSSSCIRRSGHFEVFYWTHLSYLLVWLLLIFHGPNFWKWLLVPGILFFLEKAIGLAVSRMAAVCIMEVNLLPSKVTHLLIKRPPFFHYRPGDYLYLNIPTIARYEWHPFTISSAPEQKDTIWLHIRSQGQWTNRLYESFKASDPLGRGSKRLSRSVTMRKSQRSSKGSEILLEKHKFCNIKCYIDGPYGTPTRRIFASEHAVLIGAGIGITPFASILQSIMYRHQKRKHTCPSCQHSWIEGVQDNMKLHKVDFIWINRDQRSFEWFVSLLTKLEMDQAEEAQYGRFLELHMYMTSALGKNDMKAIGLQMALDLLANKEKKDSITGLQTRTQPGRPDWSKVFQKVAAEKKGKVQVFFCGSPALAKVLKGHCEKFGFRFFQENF
# Chain of NADPH oxidase 2 (Homo sapiens) (P04839 whole entry, looked up): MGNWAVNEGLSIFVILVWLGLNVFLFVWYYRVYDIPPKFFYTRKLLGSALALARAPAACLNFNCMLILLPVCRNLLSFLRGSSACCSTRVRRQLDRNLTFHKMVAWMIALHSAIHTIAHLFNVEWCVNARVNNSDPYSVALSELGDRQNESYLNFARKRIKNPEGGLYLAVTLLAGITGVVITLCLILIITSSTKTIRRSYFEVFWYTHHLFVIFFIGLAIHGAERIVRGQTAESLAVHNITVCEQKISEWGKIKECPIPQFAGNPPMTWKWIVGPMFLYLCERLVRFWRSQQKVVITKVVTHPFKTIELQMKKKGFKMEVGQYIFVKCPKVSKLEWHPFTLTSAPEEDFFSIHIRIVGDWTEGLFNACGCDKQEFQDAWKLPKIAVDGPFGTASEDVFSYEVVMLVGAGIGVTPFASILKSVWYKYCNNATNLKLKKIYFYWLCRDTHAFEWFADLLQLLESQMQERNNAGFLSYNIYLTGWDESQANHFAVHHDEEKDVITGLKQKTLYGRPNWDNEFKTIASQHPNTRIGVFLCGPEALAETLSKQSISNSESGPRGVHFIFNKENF
# Chain of NADPH oxidase 4 (Homo sapiens) (Q9NPH5 whole entry, looked up): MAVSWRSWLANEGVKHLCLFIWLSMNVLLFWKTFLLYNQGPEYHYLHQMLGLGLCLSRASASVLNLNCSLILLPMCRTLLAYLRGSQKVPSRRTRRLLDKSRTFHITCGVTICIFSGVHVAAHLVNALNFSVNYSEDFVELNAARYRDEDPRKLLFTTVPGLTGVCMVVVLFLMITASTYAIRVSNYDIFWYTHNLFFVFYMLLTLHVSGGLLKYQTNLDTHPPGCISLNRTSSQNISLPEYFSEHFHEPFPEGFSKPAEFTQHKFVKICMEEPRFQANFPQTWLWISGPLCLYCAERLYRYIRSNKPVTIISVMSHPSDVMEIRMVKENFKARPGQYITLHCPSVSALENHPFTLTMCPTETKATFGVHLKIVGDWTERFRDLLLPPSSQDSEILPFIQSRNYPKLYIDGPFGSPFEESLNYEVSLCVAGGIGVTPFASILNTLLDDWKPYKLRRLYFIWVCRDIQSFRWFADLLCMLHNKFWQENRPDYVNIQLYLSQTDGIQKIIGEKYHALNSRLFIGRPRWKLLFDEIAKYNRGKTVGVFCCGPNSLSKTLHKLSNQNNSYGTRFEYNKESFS
Compound,z-score [1],composite z-score [2],z-score [3],z-score [4],z-score [5],z-score [6],z-score [7],z-score [8],z-score [9],z-score [10]
C=C(CC1([C@@H](NP(=O)(c2ccccc2)c2ccccc2)[C@H]2C[C@@H]2CCCC)CC1)c1cccc(OC)c1,-1.57 (inactive),0.494,2.33 (inactive),0.451 (inactive),1.36 (inactive),0.935 (inactive),-0.254,-0.914 (inactive),-1.36 (inactive),-2.78
CC1(C)OB(/C=C\CC(OC(=O)c2ccncc2)c2ccccc2)OC1(C)C (stereo not given),-0.318 (inactive),1.24,0.777 (inactive),-0.854 (inactive),-0.66 (inactive),-0.678 (inactive),-0.119,-2.45 (inactive),0.637 (inactive),-5.03
COC(=O)C(CC#Cc1ccc2c(c1)[C@]1(C(=O)N2)[C@H](c2ccccc2OCCO)N2[C@H](c3ccccc3)[C@H](c3ccccc3)OC(=O)[C@H]2[C@@H]1C(=O)N1CCN(c2ncccn2)CC1)C(=O)OC,-0.577 (inactive),-0.0984,3.02 (inactive),1.49 (inactive),0.928 (inactive),0.565 (inactive),-0.512,0.803 (inactive),0.849 (inactive),2.23
C[C@@]1([C@@H](NS(=O)(=O)c2cccc3cccnc23)c2ccc(-c3ccccc3)cc2)C[C@H]1C1CCCCC1,-2.47 (inactive),1.31,0.668 (inactive),0.367 (inactive),1.39 (inactive),0.691 (inactive),-0.79,0.168 (inactive),-0.61 (inactive),-1.99
CC(C)(C)OC(=O)CC[C@]1(C(N)=O)N=C(c2ccc(OCCCO)cc2)O[C@H]1c1ccccc1N=[N+]=[N-],0.831 (inactive),0.267,30.5 (active),32.4 (active),0.697 (inactive),2.48 (inactive),-0.3,-0.285 (inactive),0.324 (inactive),-1.19
COC(=O)[C@@]1(Cc2ccc(F)cc2)[C@H]2c3cc(C(=O)N4CCCC4)n(Cc4ccc(C(F)(F)F)nc4)c3C[C@H]2CN1C(=O)c1ccccc1,-0.984 (inactive),0.93,2.37 (inactive),0.229 (inactive),2.16 (inactive),0.716 (inactive),-0.186,0.0745 (inactive),0.488 (inactive),-2.46
[N-]=[N+]=NCc1ccccc1[C@H]1OC(c2ccc(OCCCO)cc2)=N[C@@]1(Cc1ccccc1N=[N+]=[N-])C(=O)N1CCOCC1,-0.476 (inactive),0.181,28.3 (active),22 (active),2.5 (inactive),3.77 (inactive),-0.318,-5.55 (inactive),-1.03 (inactive),-2.42
C=C[C@H](C)[C@@H](OC(=O)Nc1ccc(SC)cc1)c1ccc(OCCO)cc1,-2.61 (inactive),0.459,28.3 (active),20.6 (active),3.01 (inactive),2.27 (inactive),-0.336,-1.31 (inactive),-1.23 (inactive),0.0398
COCCCNC(=O)[C@@]1(c2ccc([N+](=O)[O-])cc2)CC(=O)N(C2CCCCC2)[C@@H]1c1ccc(CO)cc1I,0.725 (inactive),-0.208,12.6 (active),1.35 (inactive),3.44 (inactive),1.11 (inactive),0.107,1.78 (inactive),0.381 (inactive),2.07
CC[C@H]1C2=C3C(CC[C@H]4C(OCc5ccc(F)cc5C(F)(F)F)OC[C@](C)([C@@H]34)N(C(=O)OC(C)(C)C)C2)C(COC(C)=O)C1COC(C)=O (stereo not given in full),-2.44 (inactive),0.713,0.408 (inactive),-0.248 (inactive),0.483 (inactive),0.323 (inactive),-0.772,-1.05 (inactive),-2.56 (inactive),-1.43
